# A number with no mark means an inactive call.
# Columns and labels:
# Assay in all cases: log2 ratio of Biotin-Ahx-Ub-VS probe labelling (fragment/DMSO); higher = less target engagement (more negative = stronger competition), active = hit call of the paper (q ≤ 0.05, log2 ratio ≤ -1)
# Conditions in all cases: compound concentration: 200 uM; treatment time: 3 h
# OTUD6B = target: T1, OTUD6B (UniProt Q8N6M0)
# T1 sequence (whole entry): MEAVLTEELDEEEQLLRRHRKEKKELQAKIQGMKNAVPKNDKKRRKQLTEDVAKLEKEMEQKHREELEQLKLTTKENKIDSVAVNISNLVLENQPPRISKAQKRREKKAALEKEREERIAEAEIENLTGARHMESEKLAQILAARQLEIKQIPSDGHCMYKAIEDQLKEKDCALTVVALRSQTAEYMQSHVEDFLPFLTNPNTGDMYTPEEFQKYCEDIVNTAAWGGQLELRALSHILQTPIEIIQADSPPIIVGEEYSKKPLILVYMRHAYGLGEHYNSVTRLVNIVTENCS
# Summary of the method: (§1)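 HEK293T lysate (495 µg per sample, in Tris/CHAPS/IGEPAL buffer with protease inhibitors) was exposed in triplicate for 3 h to fragment at 200 µM or to vehicle, then to Biotin-Ahx-Ub-VS at 0.5 µM final for 1 h. Labelled DUBs were enriched on NeutrAvidin, digested with LysC and trypsin, and analysed by diaPASEF LC-MS/MS. Spectronaut label-free quantities were normalised to the global median, and values are average log2 ratios of fragment over vehicle from an unpaired t-test. Only proteins with ≥2 unique peptides were used.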
# OTUD7B = target: T2, OTUD7B (UniProt Q6GQQ9)
# T2 sequence (whole entry): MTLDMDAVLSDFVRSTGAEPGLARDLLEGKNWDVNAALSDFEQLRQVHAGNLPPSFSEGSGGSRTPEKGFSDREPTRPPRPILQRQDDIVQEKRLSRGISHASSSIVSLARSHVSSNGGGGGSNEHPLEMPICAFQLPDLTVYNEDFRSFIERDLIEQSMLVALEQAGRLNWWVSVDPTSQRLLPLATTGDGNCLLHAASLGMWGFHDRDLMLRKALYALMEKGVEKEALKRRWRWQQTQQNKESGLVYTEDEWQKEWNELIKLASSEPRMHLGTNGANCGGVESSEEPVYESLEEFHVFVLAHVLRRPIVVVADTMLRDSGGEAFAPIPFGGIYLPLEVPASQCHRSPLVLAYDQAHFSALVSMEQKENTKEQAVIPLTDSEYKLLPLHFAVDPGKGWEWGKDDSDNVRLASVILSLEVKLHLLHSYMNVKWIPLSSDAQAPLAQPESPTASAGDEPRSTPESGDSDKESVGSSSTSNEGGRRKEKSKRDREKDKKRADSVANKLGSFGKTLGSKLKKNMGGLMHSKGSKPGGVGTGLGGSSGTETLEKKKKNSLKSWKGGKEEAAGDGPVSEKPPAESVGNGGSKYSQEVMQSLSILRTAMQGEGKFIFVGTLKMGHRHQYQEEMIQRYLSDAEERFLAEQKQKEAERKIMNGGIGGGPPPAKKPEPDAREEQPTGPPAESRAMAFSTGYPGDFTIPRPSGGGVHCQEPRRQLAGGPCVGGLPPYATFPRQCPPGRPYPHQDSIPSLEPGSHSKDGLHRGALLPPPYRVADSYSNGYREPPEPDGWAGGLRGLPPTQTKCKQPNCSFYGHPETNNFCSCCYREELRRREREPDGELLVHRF
# Summary of the method: as §1
# PRPF8 = PRPF8 (UniProt Q6P2Q9)
# Summary of the method: as §1
# PSMD7 = target: T3, PSMD7 (UniProt P51665)
# T3 sequence (whole entry): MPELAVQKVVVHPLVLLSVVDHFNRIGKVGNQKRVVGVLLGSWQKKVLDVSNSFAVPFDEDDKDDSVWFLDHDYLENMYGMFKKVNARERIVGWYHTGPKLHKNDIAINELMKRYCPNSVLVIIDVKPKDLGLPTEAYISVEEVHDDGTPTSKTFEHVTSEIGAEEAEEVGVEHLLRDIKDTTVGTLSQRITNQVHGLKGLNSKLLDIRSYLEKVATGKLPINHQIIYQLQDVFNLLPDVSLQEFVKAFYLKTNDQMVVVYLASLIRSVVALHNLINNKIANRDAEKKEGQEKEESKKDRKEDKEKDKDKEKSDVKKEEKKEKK
# Summary of the method: as §1
# UCHL1 = UCHL1 (UniProt P09936)
# Summary of the method: as §1
# UCHL3 = target: T4, UCHL3 (UniProt P15374)
# T4 sequence (whole entry): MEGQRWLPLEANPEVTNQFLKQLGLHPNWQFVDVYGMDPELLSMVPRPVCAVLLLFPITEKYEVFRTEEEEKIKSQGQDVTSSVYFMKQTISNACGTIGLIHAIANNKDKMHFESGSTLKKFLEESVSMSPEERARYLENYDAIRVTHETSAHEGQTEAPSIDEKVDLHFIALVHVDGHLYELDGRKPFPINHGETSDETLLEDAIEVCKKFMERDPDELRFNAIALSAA
# Summary of the method: as §1
# UCHL5 = target: T5, UCHL5 (UniProt Q9Y5K5)
# T5 sequence (whole entry): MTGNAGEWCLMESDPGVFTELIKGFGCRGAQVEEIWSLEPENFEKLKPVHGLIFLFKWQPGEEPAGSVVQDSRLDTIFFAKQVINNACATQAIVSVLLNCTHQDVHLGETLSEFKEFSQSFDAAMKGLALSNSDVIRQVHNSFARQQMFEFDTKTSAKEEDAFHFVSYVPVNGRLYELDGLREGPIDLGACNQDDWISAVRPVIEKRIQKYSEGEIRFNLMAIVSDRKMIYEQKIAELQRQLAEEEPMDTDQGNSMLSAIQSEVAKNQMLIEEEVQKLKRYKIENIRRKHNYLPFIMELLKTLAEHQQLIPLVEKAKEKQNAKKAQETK
# Summary of the method: as §1
# USP10 = USP10 (UniProt Q14694)
# Summary of the method: as §1
# USP15 = target: T6, USP15 (UniProt Q9Y4E8)
# T6 sequence (whole entry): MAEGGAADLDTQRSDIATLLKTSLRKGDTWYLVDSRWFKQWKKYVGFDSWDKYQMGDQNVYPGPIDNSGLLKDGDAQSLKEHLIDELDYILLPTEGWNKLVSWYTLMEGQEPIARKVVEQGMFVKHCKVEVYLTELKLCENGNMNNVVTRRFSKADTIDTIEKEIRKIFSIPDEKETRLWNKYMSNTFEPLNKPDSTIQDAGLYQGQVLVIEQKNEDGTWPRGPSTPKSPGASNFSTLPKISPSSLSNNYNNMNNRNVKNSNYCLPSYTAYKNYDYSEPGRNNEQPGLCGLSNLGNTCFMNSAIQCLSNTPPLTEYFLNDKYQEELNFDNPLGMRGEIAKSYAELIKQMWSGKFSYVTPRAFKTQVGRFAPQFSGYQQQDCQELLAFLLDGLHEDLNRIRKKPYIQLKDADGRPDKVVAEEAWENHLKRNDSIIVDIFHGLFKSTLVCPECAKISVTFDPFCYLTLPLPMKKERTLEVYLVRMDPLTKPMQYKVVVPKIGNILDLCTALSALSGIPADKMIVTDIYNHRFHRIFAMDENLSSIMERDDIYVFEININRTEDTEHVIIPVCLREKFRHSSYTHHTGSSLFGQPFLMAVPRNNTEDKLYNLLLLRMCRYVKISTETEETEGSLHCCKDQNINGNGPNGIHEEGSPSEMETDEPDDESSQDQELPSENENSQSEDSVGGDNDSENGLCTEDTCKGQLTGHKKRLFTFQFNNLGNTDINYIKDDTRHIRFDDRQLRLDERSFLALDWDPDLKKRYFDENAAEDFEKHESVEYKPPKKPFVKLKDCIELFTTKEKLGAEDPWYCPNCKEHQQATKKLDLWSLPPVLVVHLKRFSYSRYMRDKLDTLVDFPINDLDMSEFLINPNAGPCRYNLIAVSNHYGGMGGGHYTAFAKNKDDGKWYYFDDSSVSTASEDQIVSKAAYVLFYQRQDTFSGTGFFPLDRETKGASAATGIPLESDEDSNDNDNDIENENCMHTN
# Summary of the method: as §1
# USP16 = USP16 (UniProt Q9Y5T5)
# Summary of the method: as §1
# Sequence of USP16 (Q9Y5T5 whole entry, looked up): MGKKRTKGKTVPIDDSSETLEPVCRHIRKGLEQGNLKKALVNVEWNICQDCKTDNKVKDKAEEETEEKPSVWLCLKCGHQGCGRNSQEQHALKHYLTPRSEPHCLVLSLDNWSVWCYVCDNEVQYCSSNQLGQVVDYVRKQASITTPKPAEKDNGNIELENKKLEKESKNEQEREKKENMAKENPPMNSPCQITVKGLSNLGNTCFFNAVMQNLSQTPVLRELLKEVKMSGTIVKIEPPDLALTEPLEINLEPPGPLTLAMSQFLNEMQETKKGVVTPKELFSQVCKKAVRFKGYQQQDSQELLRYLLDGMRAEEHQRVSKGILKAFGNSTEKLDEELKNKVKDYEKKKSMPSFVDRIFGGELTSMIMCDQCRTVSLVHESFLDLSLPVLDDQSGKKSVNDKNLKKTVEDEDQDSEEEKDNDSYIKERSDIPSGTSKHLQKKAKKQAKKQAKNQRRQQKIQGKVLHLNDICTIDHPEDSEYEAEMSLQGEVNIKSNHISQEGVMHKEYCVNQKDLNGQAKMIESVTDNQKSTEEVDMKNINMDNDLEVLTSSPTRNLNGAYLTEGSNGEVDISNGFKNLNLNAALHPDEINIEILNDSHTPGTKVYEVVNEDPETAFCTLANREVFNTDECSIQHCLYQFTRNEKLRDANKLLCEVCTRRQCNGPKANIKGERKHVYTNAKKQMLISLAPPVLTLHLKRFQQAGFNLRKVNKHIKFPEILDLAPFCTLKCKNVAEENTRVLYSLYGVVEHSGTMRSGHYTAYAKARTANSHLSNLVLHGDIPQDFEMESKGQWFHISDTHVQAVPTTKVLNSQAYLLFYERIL
# Sequence of USP10 (Q14694 whole entry): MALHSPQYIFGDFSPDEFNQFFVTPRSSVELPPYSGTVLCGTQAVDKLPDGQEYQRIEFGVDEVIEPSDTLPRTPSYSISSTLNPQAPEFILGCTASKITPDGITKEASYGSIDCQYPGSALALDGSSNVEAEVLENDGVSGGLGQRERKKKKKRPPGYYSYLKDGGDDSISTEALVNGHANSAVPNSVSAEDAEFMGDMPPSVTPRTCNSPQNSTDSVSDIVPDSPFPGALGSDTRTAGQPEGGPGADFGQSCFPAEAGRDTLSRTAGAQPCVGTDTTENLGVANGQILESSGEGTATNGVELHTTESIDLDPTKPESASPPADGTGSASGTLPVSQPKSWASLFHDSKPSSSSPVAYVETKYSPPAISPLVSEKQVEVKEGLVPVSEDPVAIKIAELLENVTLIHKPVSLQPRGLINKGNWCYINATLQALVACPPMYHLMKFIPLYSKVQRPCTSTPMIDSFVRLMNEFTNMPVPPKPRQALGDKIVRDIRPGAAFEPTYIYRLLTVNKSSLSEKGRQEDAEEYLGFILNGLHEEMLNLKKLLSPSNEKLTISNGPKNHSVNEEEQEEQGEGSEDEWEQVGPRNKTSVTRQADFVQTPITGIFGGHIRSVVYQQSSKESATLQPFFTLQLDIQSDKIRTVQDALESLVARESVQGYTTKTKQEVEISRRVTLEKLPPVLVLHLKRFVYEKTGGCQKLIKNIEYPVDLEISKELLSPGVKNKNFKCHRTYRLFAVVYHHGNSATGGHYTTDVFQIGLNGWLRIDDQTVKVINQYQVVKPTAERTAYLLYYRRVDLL
# Sequence of UCHL1 (P09936 whole entry, looked up): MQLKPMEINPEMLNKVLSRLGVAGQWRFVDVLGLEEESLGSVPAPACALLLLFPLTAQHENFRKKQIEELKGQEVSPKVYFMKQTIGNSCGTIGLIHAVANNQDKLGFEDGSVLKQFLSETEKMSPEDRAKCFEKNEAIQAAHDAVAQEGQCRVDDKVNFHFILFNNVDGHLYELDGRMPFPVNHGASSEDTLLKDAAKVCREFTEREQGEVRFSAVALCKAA
smiles,measurement,setting,value
CCCn1nccc1NC(=O)CCl,log2 ratio of Biotin-Ahx-Ub-VS probe labelling,OTUD6B,0.0729
same,log2 ratio of Biotin-Ahx-Ub-VS probe labelling,OTUD7B,-1.42 (active)
same,log2 ratio of Biotin-Ahx-Ub-VS probe labelling,PRPF8,0.193
same,log2 ratio of Biotin-Ahx-Ub-VS probe labelling,PSMD7,-0.254
same,log2 ratio of Biotin-Ahx-Ub-VS probe labelling,UCHL1,-0.343
same,log2 ratio of Biotin-Ahx-Ub-VS probe labelling,UCHL3,0.0705
same,log2 ratio of Biotin-Ahx-Ub-VS probe labelling,UCHL5,-0.074
same,log2 ratio of Biotin-Ahx-Ub-VS probe labelling,USP10,-0.0888
same,log2 ratio of Biotin-Ahx-Ub-VS probe labelling,USP15,-0.238
same,log2 ratio of Biotin-Ahx-Ub-VS probe labelling,USP16,-0.307

# Source: the supplement of paper PMC11732987, “Enantioselective OTUD7B fragment discovery through chemoproteomics screening and high-throughput optimisation” (Communications Chemistry, 2025)
